Where a name gives a salt, the structure may show the parent alone. ± gives the standard deviation of the averaged measurements.
How the values were obtained:
[1] = tested on: Saccharomyces cerevisiae BY4741 SeMeCo community; assay: mean cell size (pixel area) (pixels); higher = larger cells; settings: 10 µM; 24 h; SM minimal medium
In short: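 Yeast cells were fixed with paraformaldehyde, imaged by automated confocal microscopy and analysed in Harmony to obtain mean cell pixel area per well. They came from a four-plasmid fluorescent Saccharomyces cerevisiae BY4741 community, each plasmid complementing one auxotrophy and carrying a fluorescent marker. Before imaging, 70 µl of culture at OD600 = 0.3 was incubated for 24 h in SM medium in 384-well plates predosed acoustically with drug (final 10 µM). Values are means of 3 replicates. Same SeMeCo high-content imaging drug screen: Selleck FDA-approved drugs at 10 µM, 24 h in SM medium, 384-well plates, 3 replicates.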

[2] = tested on: Saccharomyces cerevisiae BY4741 SeMeCo community; assay: z-score of prototroph abundance vs DMSO median; higher = larger share of this subpopulation than in DMSO controls; settings: 10 µM; 24 h; SM minimal medium; subpopulation (auxotrophy): Prototroph
In short: (§1)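 A Saccharomyces cerevisiae BY4741 community carried four plasmids, each restoring one auxotrophy and encoding a distinct fluorescent protein. It was pre-grown overnight to OD600 1.0, diluted to 0.3, and 70 µl was added to 384-well plates acoustically predosed with library drugs (10 µM final), then grown 24 h in minimal SM medium. Cells were paraformaldehyde-fixed and imaged by automated confocal microscopy, with single-auxotroph fluorescent strains setting thresholds and autofluorescence correction. Each subpopulation's abundance was scored as a z-score against the vehicle-well median.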

[3] = tested on: Saccharomyces cerevisiae BY4741 SeMeCo community; assay: z-score of subpopulation abundance vs DMSO median, subpopulation auxotrophic for M; higher = larger share of this subpopulation than in DMSO controls; settings: 10 µM; 24 h; SM minimal medium; subpopulation (auxotrophy): M
In short: as §1

[4] = tested on: Saccharomyces cerevisiae BY4741 SeMeCo community; assay: z-score of subpopulation abundance vs DMSO median, subpopulation auxotrophic for L; higher = larger share of this subpopulation than in DMSO controls; settings: 10 µM; 24 h; SM minimal medium; subpopulation (auxotrophy): L
In short: as §1

[5] = tested on: Saccharomyces cerevisiae BY4741 SeMeCo community; assay: z-score of subpopulation abundance vs DMSO median, subpopulation auxotrophic for U; higher = larger share of this subpopulation than in DMSO controls; settings: 10 µM; 24 h; SM minimal medium; subpopulation (auxotrophy): U
In short: as §1

[6] = tested on: Saccharomyces cerevisiae BY4741 SeMeCo community; assay: z-score of subpopulation abundance vs DMSO median, subpopulation auxotrophic for LM; higher = larger share of this subpopulation than in DMSO controls; settings: 10 µM; 24 h; SM minimal medium; subpopulation (auxotrophy): LM
In short: as §1

[7] = tested on: Saccharomyces cerevisiae BY4741 SeMeCo community; assay: z-score of subpopulation abundance vs DMSO median, subpopulation auxotrophic for HM; higher = larger share of this subpopulation than in DMSO controls; settings: 10 µM; 24 h; SM minimal medium; subpopulation (auxotrophy): HM
In short: as §1

[8] = tested on: Saccharomyces cerevisiae BY4741 SeMeCo community; assay: z-score of subpopulation abundance vs DMSO median, subpopulation auxotrophic for HU; higher = larger share of this subpopulation than in DMSO controls; settings: 10 µM; 24 h; SM minimal medium; subpopulation (auxotrophy): HU
In short: as §1

[9] = tested on: Saccharomyces cerevisiae BY4741 SeMeCo community; assay: z-score of subpopulation abundance vs DMSO median, subpopulation auxotrophic for UM; higher = larger share of this subpopulation than in DMSO controls; settings: 10 µM; 24 h; SM minimal medium; subpopulation (auxotrophy): UM
In short: as §1

[10] = tested on: Saccharomyces cerevisiae BY4741 SeMeCo community; assay: z-score of subpopulation abundance vs DMSO median, subpopulation auxotrophic for HL; higher = larger share of this subpopulation than in DMSO controls; settings: 10 µM; 24 h; SM minimal medium; subpopulation (auxotrophy): HL
In short: as §1

[11] = tested on: Saccharomyces cerevisiae BY4741 SeMeCo community; assay: z-score of subpopulation abundance vs DMSO median, subpopulation auxotrophic for HLU; higher = larger share of this subpopulation than in DMSO controls; settings: 10 µM; 24 h; SM minimal medium; subpopulation (auxotrophy): HLU
In short: as §1

[12] = tested on: Saccharomyces cerevisiae BY4741 SeMeCo community; assay: z-score of subpopulation abundance vs DMSO median, subpopulation auxotrophic for HUM; higher = larger share of this subpopulation than in DMSO controls; settings: 10 µM; 24 h; SM minimal medium; subpopulation (auxotrophy): HUM
In short: as §1

[13] = tested on: Saccharomyces cerevisiae BY4741 SeMeCo community; assay: z-score of subpopulation abundance vs DMSO median, subpopulation auxotrophic for LUM; higher = larger share of this subpopulation than in DMSO controls; settings: 10 µM; 24 h; SM minimal medium; subpopulation (auxotrophy): LUM
In short: as §1

[14] = tested on: Saccharomyces cerevisiae BY4741 SeMeCo community; assay: z-score of subpopulation abundance vs DMSO median, subpopulation auxotrophic for HLUM; higher = larger share of this subpopulation than in DMSO controls; settings: 10 µM; 24 h; SM minimal medium; subpopulation (auxotrophy): HLUM
In short: as §1

[15] = tested on: Saccharomyces cerevisiae BY4741 SeMeCo community; assay: z-score of subpopulation abundance vs DMSO median, subpopulation auxotrophic for HLM; higher = larger share of this subpopulation than in DMSO controls; settings: 10 µM; 24 h; SM minimal medium; subpopulation (auxotrophy): HLM
In short: as §1

[16] = tested on: Saccharomyces cerevisiae BY4741 SeMeCo community; assay: z-score of subpopulation abundance vs DMSO median, subpopulation auxotrophic for H; higher = larger share of this subpopulation than in DMSO controls; settings: 10 µM; 24 h; SM minimal medium; subpopulation (auxotrophy): H
In short: as §1

SMILES | mean cell size [1] | z-score of prototroph abundance [2] | z-score of subpopulation abundance [3] | z-score of subpopulation abundance [4] | z-score of subpopulation abundance [5] | z-score of subpopulation abundance [6] | z-score of subpopulation abundance [7] | z-score of subpopulation abundance [8] | z-score of subpopulation abundance [9] | z-score of subpopulation abundance [10] | z-score of subpopulation abundance [11] | z-score of subpopulation abundance [12] | z-score of subpopulation abundance [13] | z-score of subpopulation abundance [14] | z-score of subpopulation abundance [15] | z-score of subpopulation abundance [16]
COc1ccccc1OCC(O)CN1CCN(CC(=O)Nc2c(C)cccc2C)CC1 (centres undefined) [Ranolazine] | 12.5 ± 0.23 | -0.25 | 0.23 | 0.18 | -0.29 | 0.68 | 0.37 | -0.09 | 0.37 | -0.42 | -0.21 | 0.18 | 0.49 | 0.5 | – | –
Cc1nc2n(c(=O)c1CCN1CCC(c3noc4cc(F)ccc34)CC1)CCCC2 [Risperidone] | – | -0.99 | -0.08 | -0.44 | 0.56 | 0.47 | 0.48 | 0.99 | – | 0.49 | 0.19 | 1.02 | – | -0.21 | 0.11 | –
CO/N=C1\C[C@]2(C[C@@H]3C[C@@H](C/C=C(\C)C[C@@H](C)/C=C/C=C4\CO[C@@H]5[C@H](O)C(C)=C[C@@H](C(=O)O3)[C@]45O)O2)O[C@H](/C(C)=C/C(C)C)[C@H]1C [Moxidectin] | 12.4 ± 0.18 | – | -0.74 | 0.29 | – | 0.55 | 1.1 | 2.12 | 0.37 | 1.14 | 1.24 | 1.33 | – | -0.1 | 1.14 | 1.63
O=C(O)Cc1ccccc1Nc1c(Cl)cccc1Cl [Diclofenac Diethylamine] | 12.66 ± 0.1 | 2.27 | -0.07 | 0.07 | -1.34 | -0.51 | – | -1.85 | – | -1.1 | -0.36 | -1.96 | -1.21 | 0 | -0.26 | -1.31
CC[C@@H]1/C=C(\C)C[C@H](C)C[C@H](OC)[C@H]2O[C@@](O)(C(=O)C(=O)N3CCCC[C@H]3C(=O)O[C@H](/C(C)=C/[C@@H]3CC[C@H](Cl)[C@H](OC)C3)[C@H](C)[C@@H](O)CC1=O)[C@H](C)C[C@@H]2OC [Pimecrolimus] | 11.6 ± 0.16 | -1.82 | 1.75 | 3.91 | -1.72 | 4.26 | 1.95 | – | -0.8 | 4.57 | 1.88 | 0.94 | 4.36 | 2.63 | – | 1.91
CC[C@@H]1C(=O)OC[C@@H]1Cc1cncn1C [Pilocarpine HCl] | – | 0.73 | 0.65 | 0.16 | – | 0.75 | 0.01 | -0.93 | -0.51 | – | -0.93 | -1.4 | -0.76 | -0.1 | -0.18 | 0.8
CCN1CCN(c2cc3c(cc2F)c(=O)c(C(=O)O)cn3C2CC2)CC1 [Enrofloxacin] | 12.04 ± 0.1 | 0.16 | 0.24 | -0.5 | 0.01 | – | – | 0.07 | – | -0.47 | -0.04 | 0.02 | -0.06 | – | 0.21 | -0.13
CC[C@H](C)C(=O)O[C@H]1C[C@H](O)C=C2C=C[C@H](C)[C@H](CC[C@@H](O)C[C@@H](O)CC(=O)O)[C@H]21 [Pravastatin] | 12.2 ± 0.19 | -1.08 | 0.52 | -0.43 | 1.19 | 0.2 | 0.47 | – | 1.36 | 0.42 | -0.44 | 1.56 | 0.59 | -0.51 | -0.51 | 0.39
Nc1ccc(S(=O)(=O)Nc2nccs2)cc1 [Sulfathiazole] | 12.4 ± 0.21 | 0.17 | -0.25 | -0.12 | 0.9 | -0.24 | -0.53 | – | 1.04 | -0.09 | 0.27 | 0.33 | 0.11 | -0.19 | – | –
CC(C)[C@H]1CC[C@H](C(=O)N[C@H](Cc2ccccc2)C(=O)O)CC1 [Nateglinide] | 12.5 ± 0.12 | -0.85 | 1.18 | 0.26 | -0.59 | 0.32 | – | 0.06 | 0.38 | -0.02 | -0.32 | – | 1.15 | 0.69 | 0.89 | 0.66
CC1(C)S[C@@H]2[C@H](NC(=O)[C@H](N)c3ccccc3)C(=O)N2[C@H]1C(=O)OCOC(=O)[C@@H]1N2C(=O)C[C@H]2S(=O)(=O)C1(C)C [Sultamicillin] | 12.26 ± 0.082 | -1.74 | 0.2 | 1.05 | 0.83 | 0.38 | – | 2.39 | 0.83 | 2.28 | 1.83 | 1.4 | 1.13 | 0.86 | 1.63 | 1.56
c1cnc(N2CCN(Cc3ccc4c(c3)OCO4)CC2)nc1 [Piribedil] | 12.6 ± 0.18 | -0.35 | 0.35 | 0.51 | 0.44 | 0.32 | 0.27 | -0.25 | -0.82 | 0.51 | 0.22 | -0.11 | 0.73 | – | 1.03 | –
CCC[C@@H]1C[C@@H](C(=O)N[C@@H]([C@H]2O[C@H](SC)[C@H](O)[C@@H](O)[C@H]2O)[C@H](C)Cl)N(C)C1 [Clindamycin HCl] | 12.61 ± 0.074 | -0.3 | 0.72 | 0.8 | -0.42 | 0.83 | 0.38 | -0.26 | 0.35 | 0.26 | -0.02 | -0.28 | – | – | 0.06 | -0.08
CO[C@H]1C[C@@H]2CC[C@@H](C)[C@@](O)(O2)C(=O)C(=O)N2CCCC[C@H]2C(=O)O[C@H]([C@H](C)C[C@@H]2CC[C@H](n3cnnn3)[C@H](OC)C2)CC(=O)[C@H](C)/C=C(\C)[C@@H](O)[C@@H](OC)C(=O)[C@H](C)C[C@H](C)/C=C/C=C/C=C/1C [Zotarolimus(ABT-578)] | 13.94 ± 0.041 | -17.5 | -0.02 | 0.32 | – | 2.28 | – | 23.5 | – | – | 18.8 | 22.3 | 5.72 | 31.4 | 18.4 | 14.4

— the supplement of paper PMC8975748
